This is an account of results in ChEMBL document CHEMBL3988442, “University of Dundee, Small-Polar-MMV Screening Library” (2021).

Each structure is given as a SMILES string. Values joined by “and” are separate entries in the source; they are usually repeats but may differ in a detail not shown here. Identical values can stand only once. For some of these results: Potency and affinity values are given separately.

Common to all, as to set-up: scale not given: direction of the effect not stated beside the values
Assay [1] addresses Protein translocase subunit SecA (Escherichia coli (strain K12)) (UniProt P10408). In words: Assay to Identify E. coli SecA ATPase Inhibitors. It is filed as functional. The conditions noted are these: 30 µM.
The target in assay [2] is T1, Ubiquitin-activating enzyme e1, putative (Leishmania donovani (strain BPK282A1)) (UniProt E9BSI1).
T1 sequence (whole entry): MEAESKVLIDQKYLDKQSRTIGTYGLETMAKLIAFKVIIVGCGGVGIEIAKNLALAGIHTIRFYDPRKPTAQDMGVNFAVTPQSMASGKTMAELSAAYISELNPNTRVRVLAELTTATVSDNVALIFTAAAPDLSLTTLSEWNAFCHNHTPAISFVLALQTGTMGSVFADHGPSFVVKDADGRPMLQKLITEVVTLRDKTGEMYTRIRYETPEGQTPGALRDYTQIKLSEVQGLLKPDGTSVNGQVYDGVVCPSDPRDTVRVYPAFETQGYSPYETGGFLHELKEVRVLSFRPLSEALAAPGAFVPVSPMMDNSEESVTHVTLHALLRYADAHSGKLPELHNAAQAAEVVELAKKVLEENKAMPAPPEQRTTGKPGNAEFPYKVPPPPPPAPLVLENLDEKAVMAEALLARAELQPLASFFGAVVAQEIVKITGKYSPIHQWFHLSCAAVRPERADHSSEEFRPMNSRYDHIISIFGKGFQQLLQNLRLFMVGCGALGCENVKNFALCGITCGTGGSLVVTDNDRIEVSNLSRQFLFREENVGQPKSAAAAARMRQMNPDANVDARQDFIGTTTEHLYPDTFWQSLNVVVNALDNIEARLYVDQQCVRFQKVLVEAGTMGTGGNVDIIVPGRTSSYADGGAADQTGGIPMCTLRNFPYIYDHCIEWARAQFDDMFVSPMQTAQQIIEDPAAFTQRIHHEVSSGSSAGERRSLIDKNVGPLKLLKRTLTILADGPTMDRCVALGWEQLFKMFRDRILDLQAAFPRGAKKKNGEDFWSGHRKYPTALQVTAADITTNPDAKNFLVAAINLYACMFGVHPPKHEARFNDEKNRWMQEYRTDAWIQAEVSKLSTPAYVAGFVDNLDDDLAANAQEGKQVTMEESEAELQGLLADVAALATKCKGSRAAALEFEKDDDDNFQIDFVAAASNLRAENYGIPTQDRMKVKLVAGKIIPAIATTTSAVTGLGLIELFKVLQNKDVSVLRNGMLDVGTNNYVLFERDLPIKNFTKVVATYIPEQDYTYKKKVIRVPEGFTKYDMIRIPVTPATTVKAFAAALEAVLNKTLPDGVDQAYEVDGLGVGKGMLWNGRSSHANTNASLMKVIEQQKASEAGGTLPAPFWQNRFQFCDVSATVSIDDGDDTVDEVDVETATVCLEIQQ
The assay can be described thus: Leishmania donovani Ubiquitin Activating Enzyme (LdE1). It is filed as functional. The conditions noted are these: 30 µM.

The target in assay [3] is AMP-activated protein kinase, AMPK (Homo sapiens) (UniProt P54646+O43741+P54619+Q9UGJ0+Q9Y478+Q13131+Q9UGI9). In words: AMP-dependent Kinase enzyme assay. An in vitro enzyme assay that detects ADP turnover that is directly proportional to AMPK activity. This uses naive AMPK that is activated during the assay with MK-8722. Format: functional. The conditions noted are these: 30 µM.

The target of assay [4] is Sialic acid-binding Ig-like lectin 9 (Homo sapiens) (UniProt Q9Y336). In words: Hs-Siglec9 ALPHAscreen SOP 20170721. The conditions noted are these: 10 µM. For orientation: Alpha assays give light when donor and acceptor beads are brought close together.
Sequence of Sialic acid-binding Ig-like lectin 9 (Homo sapiens) (Q9Y336 whole entry): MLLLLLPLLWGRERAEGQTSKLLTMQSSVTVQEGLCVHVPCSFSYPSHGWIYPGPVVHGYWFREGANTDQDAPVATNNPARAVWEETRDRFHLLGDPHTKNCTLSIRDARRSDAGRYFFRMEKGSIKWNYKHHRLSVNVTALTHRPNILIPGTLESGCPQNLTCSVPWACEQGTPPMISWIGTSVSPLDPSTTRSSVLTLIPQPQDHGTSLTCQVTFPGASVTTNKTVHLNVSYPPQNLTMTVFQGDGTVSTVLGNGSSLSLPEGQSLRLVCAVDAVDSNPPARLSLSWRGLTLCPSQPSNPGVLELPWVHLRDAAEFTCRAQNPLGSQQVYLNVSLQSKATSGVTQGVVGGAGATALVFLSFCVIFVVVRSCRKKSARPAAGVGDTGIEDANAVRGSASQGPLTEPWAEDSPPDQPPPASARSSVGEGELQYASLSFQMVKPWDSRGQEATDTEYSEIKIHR
The next assay relates to Trypanosoma cruzi. The assay can be described thus: Trypanosoma cruzi phosphomannomutase and mannose-1-phosphate guanylyltransferase assay. Format: functional. The conditions noted are these: 10 µM.
The target in assay [5] is T2, Arginase-2, mitochondrial (Homo sapiens) (UniProt P78540).
T2 sequence (whole entry): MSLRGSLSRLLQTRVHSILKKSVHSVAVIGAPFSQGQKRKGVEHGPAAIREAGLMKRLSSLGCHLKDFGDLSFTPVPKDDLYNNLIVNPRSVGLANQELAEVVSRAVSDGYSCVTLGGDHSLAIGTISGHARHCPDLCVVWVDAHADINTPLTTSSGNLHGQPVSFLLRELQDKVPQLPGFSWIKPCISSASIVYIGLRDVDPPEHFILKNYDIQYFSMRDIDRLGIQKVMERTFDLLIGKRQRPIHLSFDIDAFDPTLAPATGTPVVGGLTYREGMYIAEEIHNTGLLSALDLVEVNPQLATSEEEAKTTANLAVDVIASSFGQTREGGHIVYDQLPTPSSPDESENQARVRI
The assay can be described thus: in vitro enzyme assay to detect the production of urea directly proportional to the activity of Arginase II. Further: in the data most compounds retested in dose-response had high values. Format: functional.

For assay [6], the target named is T3, Proteasome subunit beta (Trypanosoma cruzi) (UniProt O96673).
T3 sequence (whole entry): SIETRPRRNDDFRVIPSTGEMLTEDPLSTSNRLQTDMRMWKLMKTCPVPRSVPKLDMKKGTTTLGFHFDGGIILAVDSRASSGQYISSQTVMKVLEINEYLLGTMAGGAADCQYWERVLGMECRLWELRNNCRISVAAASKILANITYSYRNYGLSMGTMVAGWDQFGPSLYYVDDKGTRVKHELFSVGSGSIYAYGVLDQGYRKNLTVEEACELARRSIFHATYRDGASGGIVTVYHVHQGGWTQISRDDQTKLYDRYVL
The assay can be described thus: Trypanosoma cruzi proteasome chymotrypsin-like activity (TcProtChymo) assay. Further: in the data most compounds retested in dose-response had high values. It is filed as functional. The conditions noted are these: 9.37 µM.

For another assay, the species on record is Homo sapiens. In words: To identify inhibition of the IFN signalling (Jak-Stat) pathway via expression of an eGFP reporter gene under the control of an IFN-stimulated response element (ISRE) containing MxA promoter. It is filed as functional. The conditions noted are these: 30 µM. A general note: Reporter assays use an easily measured gene product as a stand-in for the process of interest.

The target in assay [7] is T4, Tyrosyl-tRNA synthetase, putative (Trypanosoma cruzi (strain CL Brener)) (UniProt Q4DSP6).
T4 sequence (whole entry): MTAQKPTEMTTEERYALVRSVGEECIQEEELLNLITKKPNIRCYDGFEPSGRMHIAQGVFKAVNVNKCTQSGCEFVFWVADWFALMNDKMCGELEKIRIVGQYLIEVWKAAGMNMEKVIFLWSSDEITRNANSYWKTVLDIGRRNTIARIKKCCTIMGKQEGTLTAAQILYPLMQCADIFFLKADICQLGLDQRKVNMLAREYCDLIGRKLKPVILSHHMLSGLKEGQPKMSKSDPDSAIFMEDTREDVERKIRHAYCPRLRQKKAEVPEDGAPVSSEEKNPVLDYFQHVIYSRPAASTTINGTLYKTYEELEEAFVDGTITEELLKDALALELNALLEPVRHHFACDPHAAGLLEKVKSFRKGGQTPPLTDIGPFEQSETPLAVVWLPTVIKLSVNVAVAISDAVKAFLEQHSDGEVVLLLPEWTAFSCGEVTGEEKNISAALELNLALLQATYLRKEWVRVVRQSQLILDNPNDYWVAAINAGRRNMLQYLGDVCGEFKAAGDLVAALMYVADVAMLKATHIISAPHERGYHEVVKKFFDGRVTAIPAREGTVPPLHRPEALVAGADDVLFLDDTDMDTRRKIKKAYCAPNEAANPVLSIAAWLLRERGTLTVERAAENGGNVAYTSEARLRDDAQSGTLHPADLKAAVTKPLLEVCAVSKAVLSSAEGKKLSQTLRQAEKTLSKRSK
The assay can be described thus: Trypanosoma cruzi tyrosyl tRNA synthetase (TcYRS) _High Tyrosine SOP. Further: in the data most compounds retested in dose-response had high values. It is filed as functional. The conditions noted are these: 30 µM.

Assay [8] has as its target T4, Tyrosyl-tRNA synthetase, putative (Trypanosoma cruzi (strain CL Brener)). The assay can be described thus: Trypanosoma cruzi tyrosyl tRNA synthetase (TcYRS) SOP. Format: functional. The conditions noted are these: 30 µM.
In assay [9] the target is Chromo domain-containing protein 1 (Saccharomyces cerevisiae (strain ATCC 204508 / S288c) (Baker's yeast)) (UniProt P32657). In words: ScCHD-1 Enzyme Inhibition Assay. Further: in the data most compounds retested in dose-response had high values. Format: functional. The conditions noted are these: 30 µM.
Sequence of Chromo domain-containing protein 1 (Saccharomyces cerevisiae (strain ATCC 204508 / S288c) (Baker's yeast)) (P32657 whole entry, the tested form may be a part): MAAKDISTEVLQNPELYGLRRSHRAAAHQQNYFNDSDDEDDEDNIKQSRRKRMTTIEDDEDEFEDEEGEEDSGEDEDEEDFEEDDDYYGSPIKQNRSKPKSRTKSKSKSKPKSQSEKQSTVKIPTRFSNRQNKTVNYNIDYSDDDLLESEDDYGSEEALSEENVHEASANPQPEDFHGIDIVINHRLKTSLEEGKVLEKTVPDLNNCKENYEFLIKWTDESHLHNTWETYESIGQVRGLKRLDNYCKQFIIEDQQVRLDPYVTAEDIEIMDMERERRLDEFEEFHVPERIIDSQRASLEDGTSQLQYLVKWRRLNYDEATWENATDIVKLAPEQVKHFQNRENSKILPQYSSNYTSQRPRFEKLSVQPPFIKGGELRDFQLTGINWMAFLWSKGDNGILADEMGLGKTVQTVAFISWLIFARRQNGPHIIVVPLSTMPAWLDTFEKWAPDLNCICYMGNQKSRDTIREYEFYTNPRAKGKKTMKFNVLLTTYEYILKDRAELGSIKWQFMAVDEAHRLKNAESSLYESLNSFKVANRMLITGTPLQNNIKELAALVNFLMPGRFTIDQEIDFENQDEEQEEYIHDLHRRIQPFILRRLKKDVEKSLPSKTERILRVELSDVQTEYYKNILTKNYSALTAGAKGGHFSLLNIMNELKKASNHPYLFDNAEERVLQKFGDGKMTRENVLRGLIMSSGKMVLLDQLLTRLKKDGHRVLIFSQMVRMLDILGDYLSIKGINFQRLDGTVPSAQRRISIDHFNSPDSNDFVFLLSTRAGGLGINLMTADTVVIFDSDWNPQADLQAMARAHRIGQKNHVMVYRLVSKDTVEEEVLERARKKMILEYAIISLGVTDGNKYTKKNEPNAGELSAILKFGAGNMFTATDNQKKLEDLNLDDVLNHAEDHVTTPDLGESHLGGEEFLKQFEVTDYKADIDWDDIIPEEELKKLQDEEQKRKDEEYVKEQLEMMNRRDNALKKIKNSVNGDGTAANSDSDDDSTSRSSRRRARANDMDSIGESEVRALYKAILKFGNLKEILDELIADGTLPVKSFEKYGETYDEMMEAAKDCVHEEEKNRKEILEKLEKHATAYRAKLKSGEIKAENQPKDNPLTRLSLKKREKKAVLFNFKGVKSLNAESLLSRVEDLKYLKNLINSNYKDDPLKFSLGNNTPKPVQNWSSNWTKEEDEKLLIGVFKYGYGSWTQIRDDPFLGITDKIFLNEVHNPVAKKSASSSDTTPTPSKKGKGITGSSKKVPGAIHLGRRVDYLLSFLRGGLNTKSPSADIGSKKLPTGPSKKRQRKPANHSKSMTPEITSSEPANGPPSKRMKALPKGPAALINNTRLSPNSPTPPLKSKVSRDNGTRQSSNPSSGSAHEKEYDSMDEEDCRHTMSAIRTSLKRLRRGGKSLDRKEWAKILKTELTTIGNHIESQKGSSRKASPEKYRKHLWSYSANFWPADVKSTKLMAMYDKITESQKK
Another assay relates to N/A. The assay can be described thus: Trypanosoma cruzi proteasome luciferase counter-screen. The conditions noted are these: 9.37 µM. It is filed as functional. Background: Counterscreens check selectivity or assay interference.

Sequence of Protein translocase subunit SecA (Escherichia coli (strain K12)) (P10408 whole entry): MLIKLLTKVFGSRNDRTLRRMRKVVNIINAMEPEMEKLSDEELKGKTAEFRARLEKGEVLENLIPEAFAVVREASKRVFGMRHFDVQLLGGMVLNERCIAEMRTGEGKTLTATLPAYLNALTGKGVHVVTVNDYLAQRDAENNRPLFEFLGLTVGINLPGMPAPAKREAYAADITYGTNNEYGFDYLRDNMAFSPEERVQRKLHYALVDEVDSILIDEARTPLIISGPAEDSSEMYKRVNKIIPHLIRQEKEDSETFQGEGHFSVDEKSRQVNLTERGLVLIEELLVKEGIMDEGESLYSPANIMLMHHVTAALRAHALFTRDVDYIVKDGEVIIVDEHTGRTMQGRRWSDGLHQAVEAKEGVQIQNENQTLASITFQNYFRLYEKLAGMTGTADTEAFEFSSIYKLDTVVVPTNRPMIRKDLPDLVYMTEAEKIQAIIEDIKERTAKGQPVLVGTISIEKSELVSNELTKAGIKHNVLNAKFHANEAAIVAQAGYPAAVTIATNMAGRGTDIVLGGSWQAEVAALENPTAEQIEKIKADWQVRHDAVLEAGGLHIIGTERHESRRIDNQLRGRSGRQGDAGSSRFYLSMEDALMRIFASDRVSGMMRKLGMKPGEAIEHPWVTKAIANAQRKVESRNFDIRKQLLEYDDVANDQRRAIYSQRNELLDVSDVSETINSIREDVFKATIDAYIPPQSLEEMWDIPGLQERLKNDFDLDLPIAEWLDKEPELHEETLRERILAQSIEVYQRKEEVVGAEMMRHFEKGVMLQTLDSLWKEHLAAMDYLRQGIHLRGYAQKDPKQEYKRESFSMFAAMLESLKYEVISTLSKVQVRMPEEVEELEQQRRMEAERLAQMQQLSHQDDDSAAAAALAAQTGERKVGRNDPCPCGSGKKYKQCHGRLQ

Take `CCNC(=O)C1CCN(Cc2csc(-c3ccc(C)o3)n2)CC1`: the Percent Effect is -0.895% in [1]; 11.4% in [2]; 2.01% in [3]; 2.17% in assay [4]; 2.97% with Trypanosoma cruzi; 1.5% in assay [5] (33.3 µM). Moreover, the Percent Effect in assay [6] is 14.1%; in the assay listed under Homo sapiens, 27.6%; in assay [7] it was 7.29%; in assay [8] it was 20.2%; in assay [9] it was -26.4%.

On to `Cc1cc(NS(=O)(=O)c2ccccc2F)ccc1-n1cccc1C(=O)O`, for which the Percent Effect is -2.35% in assay [1]; 2.63% in assay [2]; 6.59% in assay [3]; 4.36% in [4]; -1.27% in the assay on Trypanosoma cruzi; -7.1% in assay [5] (33.3 µM). For the same molecule, the Percent Effect is 24.1% in [6]; -10.4% in the assay filed under Homo sapiens; -4.25% in assay [7]; 0% in [8]; -2.97% in assay [9].

Consider `CCc1n[nH]c(C2CN(C(=O)c3ccsc3)CCO2)n1` (centres undefined), for which the Percent Effect in [1] is -3.58%; in assay [2], 0%; in [3], 6.15%; in assay [4] it was 8.54%; in the assay with Trypanosoma cruzi, -0.686%; in assay [5] (33.3 µM), 4.84%. For the same molecule, the Percent Effect was 6.39% in assay [6]; 4.84% in the assay filed under Homo sapiens; -2.86% in [7]; -2.35% in assay [8]; -13.8% in [9].

Take `Cc1ncnc2c1CCN(Cc1ccc3c(c1)OCO3)CC2`: the Percent Effect was -2.54% in assay [1]; 13.7% in [2]; -1.53% in assay [3]; 8.83% in assay [4]; 3.97% with Trypanosoma cruzi; 1.2% in assay [5] (33.3 µM). The Percent Effect in [6] is 6.08%; in the assay filed under Homo sapiens, -10.2%; in [7], 3.12%; in assay [8] it was 11.1%; in [9] it was -2.7%.

Turning to `O=C(c1cccc(N2CCCC2=O)c1)N1CCCC(n2cncn2)C1` (centres undefined), the Percent Effect was -5.98% in assay [1]; 13.5% in assay [2]; -31.2% in assay [3]; 2.17% in assay [4]; -1.6% in the assay on Trypanosoma cruzi; -1.6% in assay [5] (33.3 µM). Further, the Percent Effect in assay [6] is -0.18%; in the assay filed under Homo sapiens, 7.08%; in assay [7], 8.37%; in assay [8], 13.6%; in assay [9], -5.4%.

Consider `CN(Cc1cn2ccccc2n1)C1CCCN(c2cccnn2)C1` (centres undefined), for which the Percent Effect in assay [1] was -0.768%; in assay [2] it was 26%; in [4] it was -7.59%; in the assay with Trypanosoma cruzi, 0.187%; in assay [5] (33.3 µM), -4.71%; in assay [6], 15.1%. The Percent Effect in the assay filed under Homo sapiens was -3.7%; in [7] it was 7.84%; in assay [8], 18.8%; in [9] it was -9.66%.

Consider `CS(=O)(=O)N1CCN(C(=O)Cn2ccc3c(Cl)cccc32)CC1`, for which the Percent Effect in [1] is -4.17%; in assay [2] it was -2.7%; in assay [4], -2.63%; in the assay with Trypanosoma cruzi it was -7.08%; in assay [5] (30 µM) it was 5.95%; in assay [5] (33.3 µM) it was -3.15%. Further, the Percent Effect in assay [6] was 18.1%; in the assay filed under Homo sapiens, 4.83%; in assay [7], 2.66%; in [8], 2.44%; in assay [9], -0.985%.

For `Cc1ccc(NC(=O)C2=CN=S=N2)cc1`, the Percent Effect is 1.26% in [1]; 17.3% in assay [2]; -13.9% in assay [4]; 3.94% with Trypanosoma cruzi; 0% in assay [5] (33.3 µM); 84.2% and 80.5% and 69% in [6]. Moreover, the Percent Effect was 45.6% and 45.1% with N/A; 21.4% in the assay listed under Homo sapiens; 4.23% in assay [7]; 10% in assay [8]; -20.4% in [9].

As for `COc1ccc(-c2ccnc3c2C(=O)CCC3)cc1`, the Percent Effect in assay [1] was 0.627%; in [2], 22.7%; in [4] it was -8.36%; with Trypanosoma cruzi, 0.789%; in assay [5] (33.3 µM), 0.885%; in assay [6] it was 78.1% and 77.9% and 84.4%. The Percent Effect with N/A is 54.8% and 45.5%; in the assay listed under Homo sapiens, 22.2%; in assay [7] it was 2.12%; in assay [8], 7.5%; in assay [9] it was -22.2%.

With `Cc1nc(C)n(CC2CCCN2Cc2nc(N)c3ccccc3n2)n1` (centres undefined), the Percent Effect in [1] was -1.49%; in assay [2], 21.3%; in assay [4], -3.38%; in the assay on Trypanosoma cruzi, 3.81%; in assay [5] (33.3 µM), -3.1%; in assay [6], 16.4% and 18.4% and 30.6%. The Percent Effect in the assay on N/A is 8.36% and 7.38%; in the assay listed under Homo sapiens, 8.71%; in [7] it was 6.84%; in assay [8], 15.4%; in [9], -17.8%.
